According to PubChem BioAssay AID1347426 (Functional Genomics Laboratory (NCATS/FGL), 2020):
The campaign covered roughly 31,000 sequences. About 1,400 (4.5%) were called active. The full list was thinned out, with actives kept by preference. Values without a mark were called inactive.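 Rule for the calls: active = median seed-adjusted z-score above 1 or below -1; inactive = the rest.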

Test: Novel Modifiers of Survival Motor Neuron (SMN) Protein: Gene Identification via Genome-wide siRNA Screen;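 note: luminescence tracks full-length SMN protein made from the SMN2 reporter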
Details: HEK293T SMN2-luciferase reporter, siRNA knockdown, 72 h; actives lie on both sides
Procedure, shortened: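 siRNA screen, 10418 genes ×3 siRNAs; 1 pmol/well, lipid reverse transfection into HEK293T SMN2-luc reporter line. 72 h, 37 °C, 5% CO2; ONE-Glo readout. Data: neg-ctrl normalized, log10, MAD; hit = MAD >1.0 or < -1.0.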
CCAGCAUGGUUACUACGAATT against TRAIP showed a median seed-adjusted z-score of -0.018.
With GCUCCGCAAAUGUGGUUGATT against ZNF714 the median seed-adjusted z-score was 0.
For GUAUCAAUCUUUGCGGAUATT against KL, the median seed-adjusted z-score was -0.267.
For GGAGGUGUUUUGUUCGGAUTT against SV2C, the median seed-adjusted z-score was 0.183.
For GGAAUACAUCAGAAUGGUATT against ITCH, the median seed-adjusted z-score was 0.199.
Work on GGAUCGAGUUUGAUAACGATT against ITGA6 yielded a median seed-adjusted z-score of -0.224.
Work on CAAAGGACCCAAUAGAAUUTT against GUCY2F yielded a median seed-adjusted z-score of 0.188.
CCUGGAGCAUCGUAACAUUTT against F11 showed a median seed-adjusted z-score of -0.0319.
For GCUACGAUCACAUUACGAATT against JARID1D, the median seed-adjusted z-score was 0.293.
In the case of ACAUCGCCCUUAUUGCUAUTT against FOXS1, the median seed-adjusted z-score is reported as 0.
UGACCGAUGUCUUCCUUAUTT against RHOQ showed a median seed-adjusted z-score of -0.328.
CUGGAUAAGUGUUUCGAAATT against AP3S2 showed a median seed-adjusted z-score of 0.521.
UGAUGGAAGUUGUCACUUATT against BLK showed a median seed-adjusted z-score of -0.274.
With GGCCUAUUUCCAAACCGAUTT against RICS the median seed-adjusted z-score was 0.665.
Sequence GGAUGGGCCUUGAAGCCUUTT against GPR97 has a median seed-adjusted z-score of -0.0155.
With CUCACAUAAUCAUAAUAGATT against ZNF41 the median seed-adjusted z-score was 0.342.
In the case of GCAUUUGUAGGGUUACGGATT against GABRG1, the median seed-adjusted z-score is reported as 0.312.
With GGGCGGUCAUGGUUUUGAATT against CHST13 the median seed-adjusted z-score was -0.447.
In the case of GGCUAUGACGGGAAGGAGATT against PTPN7, the median seed-adjusted z-score is reported as -0.189.
Sequence GGCUUGCGCAAGAUCAAUATT against ATRNL1 has a median seed-adjusted z-score of -0.142.
With CAGAGGAGCUACAAAAGUATT against MX1 the median seed-adjusted z-score was -1.49 (active).
With CAUCAUCAGUUUUUCGAUUTT against AHCTF1 the median seed-adjusted z-score was -0.501.
For AGACCUGCGUGGUGCACUATT against FKBP1A, the median seed-adjusted z-score was 0.113.
Work on CCCAAUCAAGUGUUACAAATT against JMJD1C yielded a median seed-adjusted z-score of 0.0338.
GCAAGAAAAAUCUAAGGAATT against ZNF57 showed a median seed-adjusted z-score of 0.
Work on GGACAUUGAUUAUAUUGGATT against GALC yielded a median seed-adjusted z-score of 0.
CGUGGACAGCUGCAGAAAATT against EDIL3 showed a median seed-adjusted z-score of 0.
In the case of GCACGGAAAUUCUACAAGATT against ABCA4, the median seed-adjusted z-score is reported as -1.09 (active).
For CGUUAUUGUUAGCAACACUTT against ZNF280A, the median seed-adjusted z-score was -0.207.
With GGAUACUCUGAUGAAGAUATT against GNAQ the median seed-adjusted z-score was -1.23 (active).
In the case of CUACGACUUUUCCAAUAUATT against SLC6A4, the median seed-adjusted z-score is reported as 1.43 (active).
Work on CCACACCAUUAUGACCAUUTT against FUT1 yielded a median seed-adjusted z-score of 0.000845.
With CACAGAUCAUUAUCUAAAUTT against LONP2 the median seed-adjusted z-score was 1.52 (active).
For GCAAGACAAGUGUCGGGAATT against HSPA6, the median seed-adjusted z-score was 0.364.
With CCAUCCCACUGGUCACAUUTT against SLC7A8 the median seed-adjusted z-score was -0.134.
In the case of CACCAUUGCAAACCAAAUATT against KCNQ5, the median seed-adjusted z-score is reported as 0.0191.
With CCCUGUCUGUGAAGCAUGATT against TXNDC2 the median seed-adjusted z-score was -1.29 (active).
GGAAUCGUGGAGAAUAUGATT against NUBP2 showed a median seed-adjusted z-score of -0.21.
With ACCUUGGUGUUGGACCUCATT against RNF26 the median seed-adjusted z-score was 0.359.
Work on CCUUUACAAAUAACGGAUATT against NHLRC2 yielded a median seed-adjusted z-score of 0.548.
With GCUCAAUUGUCGAUCUUUATT against ERO1LB the median seed-adjusted z-score was 0.565.
Work on GCAGAUCCAUCAACUACGATT against UBR4 yielded a median seed-adjusted z-score of 0.602.
With ACAACAUCAUGAUCCGAGATT against PIK3CD the median seed-adjusted z-score was 0.00831.
For GGAUUUGCCUUACCACUAATT against PPP2R5C, the median seed-adjusted z-score was 1.14 (active).
GGAAGACAGAGAAUCGAAATT against SEMA5A showed a median seed-adjusted z-score of -0.443.
With GGCUGAGAUGCGUCGUAAATT against ARCN1 the median seed-adjusted z-score was -1.25 (active).
For AGGCCGCUGUGGACAUCAATT against CASKIN1, the median seed-adjusted z-score was 0.555.
In the case of GGAAGAAACCAUUACAAUATT against SNAPC3, the median seed-adjusted z-score is reported as -1.72 (active).
Sequence CGGAGAACAUUGUUGUUCUTT against TMTC2 has a median seed-adjusted z-score of 0.0277.
GCUUUGAUUUCACCAACAATT against GCM2 showed a median seed-adjusted z-score of -0.241.
For CUACCAAUAUGAUAGGUUATT against DDX17, the median seed-adjusted z-score was 0.231.
For CCUGAAUCCUUAGACUUAATT against PROX1, the median seed-adjusted z-score was -0.372.
Sequence GGAUGACCAGGGUCUAUAATT against FMO4 has a median seed-adjusted z-score of -0.359.
Sequence GGUUGUUAGUGGAUCAUCATT against FBXW11 has a median seed-adjusted z-score of 0.206.
GCUUGUUCGGCUACACGAATT against CYP8B1 showed a median seed-adjusted z-score of 0.
Work on GAUCCACCUUAUACUCAUATT against EPS8 yielded a median seed-adjusted z-score of 0.
GGUCGAAUGAUAAGGUGUATT against PTK2 gave a median seed-adjusted z-score of -0.0806.
With GGAUUAUUCCUACCUAAUUTT against CDYL2 the median seed-adjusted z-score was -0.379.
In the case of ACAUCGUUGUGGUCAAGGUTT against ADAMTS15, the median seed-adjusted z-score is reported as 0.765.
With GCUUUCAUCGGCUCCAUAATT against CARM1 the median seed-adjusted z-score was 0.317.
For GCUAGAGAUUGACCAGAAATT against NUDC, the median seed-adjusted z-score was -0.227.
For AGCACGAGCUAGUCCCUGATT against POLR2E, the median seed-adjusted z-score was -1.25 (active).
In the case of GAAUGGUGUGGAUCUCCUATT against ARPC5, the median seed-adjusted z-score is reported as -0.479.
In the case of GGUUUGAAAUUCUAACAAATT against TXNDC6, the median seed-adjusted z-score is reported as 0.156.
GGACUACAGCGGACAAGGATT against WDR1 gave a median seed-adjusted z-score of -0.457.
GGAACUACGUCCACACCCATT against GHRHR gave a median seed-adjusted z-score of 0.
AGACAGUGUGGGUCCUGGATT against CD300E showed a median seed-adjusted z-score of 0.337.
For GAAAAUCACCAAAACAUACTT against WHSC1, the median seed-adjusted z-score was 1.17 (active).
For GCAUGUUAAUGGGUUUAAUTT against GNAS, the median seed-adjusted z-score was -0.531.
With GAAAUUCCACUGUAUCUAATT against COX7A2 the median seed-adjusted z-score was -0.0808.
CGAGUAUACAGUAUACAGATT against CHAF1B showed a median seed-adjusted z-score of 0.634.
Sequence CGAAAACAGGAGAUCAUUATT against CAMK2G has a median seed-adjusted z-score of -0.107.
Sequence GGUACAAAGCAAUCGGACATT against GUCA2B has a median seed-adjusted z-score of -0.146.
With CAUUAGCAGAUAUACUAUUTT against EEF1E1 the median seed-adjusted z-score was -1.45 (active).
CAUCCAACGACAAUCUAUATT against ATP1A2 showed a median seed-adjusted z-score of 0.248.
With CAGUCCCUCUAUCACAUAUTT against ERH the median seed-adjusted z-score was -1.25 (active).
With UGGACAUUCUUGCACCCAATT against CHTF18 the median seed-adjusted z-score was 0.371.
In the case of GGAUAAUAAGGAUCUAUUUTT against CPNE3, the median seed-adjusted z-score is reported as 0.109.
With GAGUCGAACUUUACUGUCUTT against MLL2 the median seed-adjusted z-score was -2.11 (active).
In the case of GAAUUUGUAUGAGAGCAUUTT against CYTH3, the median seed-adjusted z-score is reported as 0.196.
In the case of ACCGCACGAUGUUCAACUUTT against DNAJC30, the median seed-adjusted z-score is reported as 0.329.
With CGGAUGUUCUUUACACUAUTT against HNRNPL the median seed-adjusted z-score was 1.04 (active).
CGUACAUCCAGUGACCCUATT against MTMR4 gave a median seed-adjusted z-score of -0.735.
For GGAUCACGAUGAAGACAAATT against CTSL3, the median seed-adjusted z-score was 1.07 (active).
Sequence CAACCAAGGUCAGUCUUAUTT against TFCP2L1 has a median seed-adjusted z-score of -0.246.
Sequence GCUGGGUAGUUUGACUGAATT against TRIM61 has a median seed-adjusted z-score of 0.0116.
UGCUGACUUUUAACCCACATT against CDK4 gave a median seed-adjusted z-score of 0.346.
GAGUCGAGAAGAUAAUGGATT against RABGEF1 gave a median seed-adjusted z-score of 0.278.
With CCUACGUUUUUAUUAUCUUTT against SLC2A14 the median seed-adjusted z-score was -1.09 (active).
For GCUUUGGAGUCACAGGUCATT against EYA3, the median seed-adjusted z-score was -0.0191.
For GAAACUUGAUUGAUCUUUATT against MITF, the median seed-adjusted z-score was -0.249.
With GGUGUUGUUUCAUCGUUUUTT against CCNL1 the median seed-adjusted z-score was -1.26 (active).
For CCCUCGAGCAUGUUCCAAATT against PRPF6, the median seed-adjusted z-score was -1.06 (active).
In the case of GCUCGGAUAUGCUCCAGGATT against TMPRSS5, the median seed-adjusted z-score is reported as 1.25 (active).
For GGAGUGCCCACAGUCAGAATT against SMUG1, the median seed-adjusted z-score was -1.38 (active).
With UCUUCUCCCUGAUAAAGUATT against SLC6A13 the median seed-adjusted z-score was 0.267.
Work on CAAAUCCAGUGGUGGGUAATT against S100A6 yielded a median seed-adjusted z-score of -0.264.
In the case of CGGGUGCACUACUACAUCUTT against GBGT1, the median seed-adjusted z-score is reported as 0.48.
Sequence UCACUGUGGUGUAUUUUAATT against PDP2 has a median seed-adjusted z-score of -0.0726.
Work on GGCUACAAAUGUUCAUCGATT against LRP6 yielded a median seed-adjusted z-score of -0.116.
With GGAUCCGAGAGUCACCCAATT against LLGL1 the median seed-adjusted z-score was -1.13 (active).
For GCAGGUUCCUUAUCUGUCATT against BIRC5, the median seed-adjusted z-score was 0.0236.
For CGAGUACCGGGUCAAGAUATT against PLXND1, the median seed-adjusted z-score was -0.064.
Sequence CCAGGACUUUGUUACUGCATT against TIGD6 has a median seed-adjusted z-score of -0.443.
With CAUGUAAACUUGCUGUUUUTT against CKS1B the median seed-adjusted z-score was 0.00314.
GCGCAAUAAUGAACGGCAATT against GALNT14 gave a median seed-adjusted z-score of 0.
Work on GGAGGGACAAGAUCAACAATT against USF2 yielded a median seed-adjusted z-score of 0.352.
GAUGAACCCUGGAACUUCATT against ZNF354B showed a median seed-adjusted z-score of 0.393.
